Source: PubChem BioAssay (Tox21)
Results filed as inconclusive are left out. Active and inactive are the calls of the source. Unless noted, calls follow the shape of the full dose curve.

Tests used:
[1] = qHTS assay to identify small molecule antagonists of the estrogen receptor beta (ER-beta) signaling pathway - cell viability counter screen (AID 1259382; active = well fitted curve in the direction sought with a large enough effect in the repeat runs; an effect the other way counts as inactive or inconclusive;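 also: HEK293T cells carrying ER-beta-UAS-bla reporter stimulated with estradiol; series mostly up to about 92 µM; nearly all actives have a fitted effect of over 55% in size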)
How it was run: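 CellTiter-Glo ATP luminescence measured after the LiveBLAzer read in the same wells; ER-beta-UAS-bla HEK293T cells, 16 hr compound treatment with 1nM 17-beta-estradiol agonist at 37C, 5% CO2.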

[2] = target: Estrogen receptor (Homo sapiens) (UniProt P03372); experiment: qHTS assay to identify small molecule agonists of the estrogen receptor alpha (ER-alpha) signaling pathway in the presence of an antagonist (AID 1259383); also: top concentration of the series differs between compounds; nearly all actives have a fitted effect of over 15% in size
Sequence of Estrogen receptor (Homo sapiens) (P03372 whole entry, looked up): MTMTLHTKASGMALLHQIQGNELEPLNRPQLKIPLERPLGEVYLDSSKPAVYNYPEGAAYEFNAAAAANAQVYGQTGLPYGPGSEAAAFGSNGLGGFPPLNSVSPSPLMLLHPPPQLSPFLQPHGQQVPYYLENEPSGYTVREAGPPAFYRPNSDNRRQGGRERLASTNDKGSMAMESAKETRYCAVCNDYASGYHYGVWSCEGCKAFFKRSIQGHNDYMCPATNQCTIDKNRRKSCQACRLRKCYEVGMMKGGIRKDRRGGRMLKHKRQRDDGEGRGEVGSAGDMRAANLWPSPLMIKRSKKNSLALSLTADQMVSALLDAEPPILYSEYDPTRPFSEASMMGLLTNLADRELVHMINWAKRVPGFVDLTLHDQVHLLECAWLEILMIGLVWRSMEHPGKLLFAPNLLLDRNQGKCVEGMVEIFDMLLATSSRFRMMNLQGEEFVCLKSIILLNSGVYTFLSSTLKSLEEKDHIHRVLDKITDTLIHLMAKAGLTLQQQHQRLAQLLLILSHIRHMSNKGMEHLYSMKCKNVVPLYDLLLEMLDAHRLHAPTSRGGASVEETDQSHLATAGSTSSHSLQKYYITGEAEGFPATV
How it was run: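 Luminescent ERE-luciferase reporter, VM7Luc4E2 cells (endogenous ER-alpha); 10.0nM ICI-182,780 final; 15-point compound titration; 22hr at 37C; ONE-Glo, 30min RT.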

[3] = qHTS assay to identify small molecule agonists or antagonists of the thyroid stimulating hormone receptor (TSHR) signaling pathway - wild type cell line counter screen (AID 1259384)
How it was run: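 Wild-type Hek293 cells, 800/well, 18 h at 37C, then compound with Ro20-1724 for 30 min RT. cAMP by HTRF (cAMP-d2/anti-cAMP cryptate), 1 h RT, fluorescence read. 15 concentrations, triplicates.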

[4] = target: Thyrotropin receptor (Homo sapiens) (UniProt P16473); experiment: qHTS assay to identify small molecule antagonists of the thyroid stimulating hormone receptor (TSHR) signaling pathway (AID 1259385); also: nearly all actives have a fitted effect of over 20% in size
Sequence of Thyrotropin receptor (Homo sapiens) (P16473 whole entry, looked up): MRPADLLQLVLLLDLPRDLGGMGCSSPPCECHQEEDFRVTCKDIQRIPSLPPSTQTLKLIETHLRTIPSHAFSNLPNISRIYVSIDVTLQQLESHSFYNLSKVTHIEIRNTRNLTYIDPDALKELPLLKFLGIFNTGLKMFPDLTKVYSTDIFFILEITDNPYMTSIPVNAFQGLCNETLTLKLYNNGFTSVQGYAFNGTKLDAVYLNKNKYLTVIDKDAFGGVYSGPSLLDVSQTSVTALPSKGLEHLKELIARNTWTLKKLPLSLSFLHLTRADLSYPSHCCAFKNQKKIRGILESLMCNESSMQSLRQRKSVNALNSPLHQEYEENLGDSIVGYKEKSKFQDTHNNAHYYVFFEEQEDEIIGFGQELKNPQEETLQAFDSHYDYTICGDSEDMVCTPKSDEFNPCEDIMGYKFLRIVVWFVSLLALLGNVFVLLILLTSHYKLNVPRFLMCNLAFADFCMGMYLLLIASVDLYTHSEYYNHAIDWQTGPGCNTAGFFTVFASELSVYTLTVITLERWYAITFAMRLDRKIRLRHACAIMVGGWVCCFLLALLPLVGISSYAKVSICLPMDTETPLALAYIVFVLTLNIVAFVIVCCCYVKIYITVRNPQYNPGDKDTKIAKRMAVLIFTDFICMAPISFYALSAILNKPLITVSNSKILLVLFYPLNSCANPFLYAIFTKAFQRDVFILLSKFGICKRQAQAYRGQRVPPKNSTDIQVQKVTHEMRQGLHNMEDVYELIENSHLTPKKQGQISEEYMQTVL
How it was run: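 TSHR-HEK293 cells (800/well) plated 18 h, then compounds with Ro20-1724 and TSH at 1.5 ng/mL final, 30 min at room temperature. cAMP quantified by HTRF (cAMP-d2/anti-cAMP-cryptate, 1 h); 15 concentrations in triplicate.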

[5] = qHTS assay to identify small molecule agonists of the estrogen receptor alpha (ER-alpha) signaling pathway in the presence of an antagonist - cell viability counter screen (AID 1259386; active = well fitted curve in the direction sought with a large enough effect in the repeat runs; an effect the other way counts as inactive or inconclusive;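 also: series mostly up to about 92 µM; cells exposed to compounds for 22 h at 37 °C before the viability read; nearly all actives have a fitted effect of over 30% in size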)
How it was run: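 Using estrogen-depleted VM7Luc4E2 cells, the 15-concentration compound series was applied together with 10.0nM ICI-182,780 and incubated 22hr at 37C/5% CO2. Cell viability was then scored by CellTiter-Fluor.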

[6] = target: Progesterone receptor (Homo sapiens) (UniProt P06401); experiment: qHTS assay to identify small molecule agonists of the progesterone receptor (PR) signaling pathway (AID 1346784); also: nearly all actives have a fitted effect of over 30% in size
Sequence of Progesterone receptor (Homo sapiens) (P06401 whole entry, looked up): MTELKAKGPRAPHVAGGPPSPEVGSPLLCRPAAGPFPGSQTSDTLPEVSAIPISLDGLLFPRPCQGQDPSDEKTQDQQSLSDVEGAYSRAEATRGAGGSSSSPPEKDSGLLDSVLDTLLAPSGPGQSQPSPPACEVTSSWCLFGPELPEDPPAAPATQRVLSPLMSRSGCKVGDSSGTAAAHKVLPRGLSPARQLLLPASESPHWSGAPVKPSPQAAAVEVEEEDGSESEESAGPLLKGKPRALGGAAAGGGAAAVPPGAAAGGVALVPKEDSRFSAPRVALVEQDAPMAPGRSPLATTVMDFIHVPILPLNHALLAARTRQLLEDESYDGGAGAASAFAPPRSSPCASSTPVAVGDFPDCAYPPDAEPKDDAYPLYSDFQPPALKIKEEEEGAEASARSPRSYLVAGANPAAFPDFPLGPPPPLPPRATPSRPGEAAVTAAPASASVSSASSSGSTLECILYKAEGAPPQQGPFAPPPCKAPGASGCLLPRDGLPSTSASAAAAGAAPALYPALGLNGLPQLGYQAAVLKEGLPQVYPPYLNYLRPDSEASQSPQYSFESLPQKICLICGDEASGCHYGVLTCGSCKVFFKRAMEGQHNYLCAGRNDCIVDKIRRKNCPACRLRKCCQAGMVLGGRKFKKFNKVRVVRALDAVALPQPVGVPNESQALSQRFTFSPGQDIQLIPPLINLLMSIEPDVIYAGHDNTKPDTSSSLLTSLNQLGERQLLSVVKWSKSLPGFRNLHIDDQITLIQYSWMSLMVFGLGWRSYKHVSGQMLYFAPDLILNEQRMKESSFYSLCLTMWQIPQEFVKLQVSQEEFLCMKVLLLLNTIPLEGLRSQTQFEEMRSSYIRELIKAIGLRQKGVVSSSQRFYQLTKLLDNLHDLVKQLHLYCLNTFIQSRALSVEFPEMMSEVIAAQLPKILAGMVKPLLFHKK
How it was run: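 Seed PR-UAS-bla HEK 293T cells (2% charcoal-stripped FBS), incubate 6 hr at 37C; add compounds in DMSO, 16 hr at 37C; add LiveBLAzer B/G substrate, 2 hr RT; read fluorescence intensity.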

[7] = target: Progesterone receptor (Homo sapiens) (UniProt P06401); experiment: qHTS assay to identify small molecule antagonists of the progesterone receptor (PR) signaling pathway (AID 1346795; active = well fitted inhibition curve with a large enough effect in the signal ratio in the repeat runs, not every such curve was filed as active; the % refers to the signal ratio)
How it was run: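 Screening used a GripTite HEK293T line with PR-responsive UAS-beta-lactamase. Cells were challenged with compound in the presence of 1 nM R5020 final for 16 hr at 37C; B/G FRET substrate, 2 hr room temperature, fluorescence.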

[8] = qHTS assay to identify small molecule antagonists of the progesterone receptor (PR) signaling pathway - cell viability counter screen (AID 1346798; active = well fitted curve in the direction sought with a large enough effect in the repeat runs; an effect the other way counts as inactive or inconclusive; also: series mostly up to about 92 µM; nearly all actives have a fitted effect of over 50% in size)
How it was run: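 Measures cytotoxicity in parallel with the PR antagonist reporter read: HEK293T PR-UAS-bla cells get compound and R5020 for 16 hr, and remaining viable cells are quantified by CellTiter-Glo luminescence.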

[9] = qHTS assay to identify small molecule agonists of the progesterone receptor (PR) signaling pathway - cell viability counter screen (AID 1346799); also: nearly all actives have a fitted effect of over 45% in size
How it was run: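 Using the same plates as the PR reporter screen, HEK293T PR-UAS-bla cells received compounds for 16 hr at 37C and were then lysed with CellTiter-Glo; luminescence was read 30 min later at room temperature.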
% is scaled to controls: 0 for no effect and ±100 for the full control effect.

CC1(C)O[C@H]2CC(=O)OC[C@]23[C@H]2CC[C@@]4(C)[C@H](c5ccoc5)OC(=O)[C@H]5O[C@]54[C@]2(C)C(=O)C[C@@H]13
inactive: outcome [1] | Potency [2] | outcome [3] | outcome [4] | outcome [5] | Potency [6] | Potency [7] | outcome [8] | outcome [9]

CN1C[C@@H]2C[C@H]1CN2c1cc2c(cc1F)c(=O)c(C(=O)O)cn2C1CC1
inactive: activity change, negative = cytotoxicity [1] 7% [at 19 µM] | activation [2] 0.617% [at 19 µM] | cAMP activity change [3] -2.22% [at 18.9 µM] | activity change, negative = inhibition [4] -7.57% [at 19 µM] | activity change, negative = cytotoxicity [5] -0.242% [at 19 µM] | activation [6] 6.66% [at 19 µM] | activity change, negative = inhibition [7] 14.1% [at 18.9 µM] | activity change, negative = cytotoxicity [9] 18.9% [at 19 µM]

N#CCC(=O)NN
inactive: outcome [1] | Potency [2] | outcome [3] | outcome [4] | outcome [5] | Potency [6] | Potency [7] | outcome [8] | outcome [9]

CN(C)CCOC(=O)C(c1ccccc1)C1(O)CCCC1 (stereo not drawn)
inactive: outcome [1] | Potency [2] | outcome [3] | outcome [4] | outcome [5] | Potency [6] | Potency [7] | outcome [8] | outcome [9]

CCC(C)C(=O)OCCc1ccccc1 (stereo not drawn)
inactive: outcome [1] | Potency [2] | outcome [3] | outcome [4] | outcome [5] | Potency [6] | Potency [7] | outcome [8] | outcome [9]

CC12CCC(C1)C(C)(C)C2O (stereo not drawn)
inactive: outcome [1] | Potency [2] | outcome [3] | outcome [4] | outcome [5] | Potency [6] | Potency [7] | outcome [8] | outcome [9]

OC1OCCOC1O (stereo not drawn)
inactive: outcome [1] | Potency [2] | outcome [3] | outcome [4] | outcome [5] | Potency [6] | Potency [7] | outcome [8] | outcome [9]

CCCCCCC1(C)CCC(=O)O1 (stereo not drawn)
inactive: outcome [1] | Potency [2] | outcome [3] | outcome [4] | outcome [5] | Potency [6] | Potency [7] | outcome [8] | outcome [9]

Cc1cc(-c2ccccc2)nnc1NCCN1CCOCC1
inactive: outcome [1] | Potency [2] | outcome [3] | outcome [4] | outcome [5] | Potency [6] | Potency [7] | outcome [8] | outcome [9]

CCCCOCC(C)O (stereo not drawn)
inactive: outcome [1] | Potency [2] | outcome [3] | outcome [4] | outcome [5] | Potency [6] | Potency [7] | outcome [8] | outcome [9]

CCN(CC)CCN
inactive: outcome [1] | Potency [2] | outcome [3] | outcome [4] | outcome [5] | Potency [6] | Potency [7] | outcome [8] | outcome [9]

C=CC/C=C/C
inactive: outcome [1] | Potency [2] | outcome [3] | outcome [4] | outcome [5] | Potency [6] | Potency [7] | outcome [8] | outcome [9]

COC(=O)c1ccccc1C(=O)O
inactive: outcome [1] | Potency [2] | outcome [3] | outcome [4] | outcome [5] | Potency [6] | Potency [7] | outcome [8] | outcome [9]

OCCN1CCOCC1
inactive: outcome [1] | Potency [2] | outcome [3] | outcome [4] | outcome [5] | Potency [6] | Potency [7] | outcome [8] | outcome [9]

CCCCCCCCCCCCCCCCCC#N
inactive: outcome [1] | Potency [2] | outcome [3] | outcome [4] | outcome [5] | Potency [6] | Potency [7] | outcome [8] | outcome [9]

Cc1c(NC(=O)c2cccnc2)c(=O)n(-c2ccccc2)n1C
inactive: outcome [1] | Potency [2] | outcome [3] | outcome [4] | outcome [5] | Potency [6] | Potency [7] | outcome [8] | outcome [9]

CC1=C(O)C(=O)C(C)O1 (stereo not drawn)
inactive: outcome [1] | Potency [2] | outcome [3] | outcome [4] | outcome [5] | Potency [6] | Potency [7] | outcome [8] | outcome [9]

CSc1cnccn1
inactive: outcome [1] | Potency [2] | outcome [3] | outcome [4] | outcome [5] | Potency [6] | Potency [7] | outcome [8] | outcome [9]

O=C1OCCO1
inactive: outcome [1] | Potency [2] | outcome [3] | outcome [4] | outcome [5] | Potency [6] | Potency [7] | outcome [8] | outcome [9]

C=CCCCCCCCCC(=O)OCCCC
inactive: outcome [1] | Potency [2] | outcome [3] | outcome [4] | outcome [5] | Potency [6] | Potency [7] | outcome [9]

CN(C)CCN(C)CCO
inactive: outcome [1] | Potency [2] | outcome [3] | outcome [4] | outcome [5] | Potency [6] | Potency [7] | outcome [8] | outcome [9]

O=C1c2ccccc2C(=O)c2cc(Cl)ccc21
inactive: activity change, negative = cytotoxicity [1] 1.86% [at 8.39 µM] | activation [2] 1.09% [at 8.39 µM] | cAMP activity change [3] 2.64% [at 8.39 µM] | activity change, negative = inhibition [4] -1.43% [at 8.39 µM] | activity change, negative = cytotoxicity [5] 1.35% [at 8.39 µM] | activation [6] 2.34% [at 8.39 µM] | activity change, negative = inhibition [7] 1.29% [at 8.39 µM] | activity change, negative = cytotoxicity [8] -7.61% [at 8.39 µM] | activity change, negative = cytotoxicity [9] 13.3% [at 8.39 µM]

CCOc1cccc(N)c1
inactive: outcome [1] | Potency [2] | outcome [3] | outcome [4] | outcome [5] | Potency [6] | Potency [7] | outcome [8] | outcome [9]

O=C1CCCCO1
inactive: outcome [1] | Potency [2] | outcome [3] | outcome [4] | outcome [5] | Potency [6] | Potency [7] | outcome [8] | outcome [9]

CCCC(CC)c1ccccc1 (stereo not drawn)
inactive: outcome [1] | Potency [2] | outcome [3] | outcome [4] | outcome [5] | Potency [6] | Potency [7] | outcome [8] | outcome [9]
